# Columns and labels:
# Assay in all cases: SPOT peptide array binding signal intensity (averaged, normalized) (arbitrary units (background-subtracted, floor 0; scale differs between SH3 domains)); higher = stronger binding of the SH3 domain to the peptide
# [1] = target: AgAbp1
# In short: (§1)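 Peptides were synthetic 15-mers on cellulose membranes, with every cysteine replaced by serine. They were incubated overnight at 4°C with GST-SH3 domains from four yeast species at 10 μg/ml in TBS-based blocking buffer. Binding signal, the replicate-averaged normalized and background-subtracted spot intensity, is in arbitrary units that differ between domains.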
# [2] = target: AgBbc1
# In short: as §1
# [3] = target: AgBem1-D1
# In short: as §1
# [4] = target: AgBzz1-D1
# In short: as §1
# [5] = target: AgBzz1-D2
# In short: as §1
# [6] = target: AgCyk3
# In short: as §1
# [7] = target: AgFus1
# In short: as §1
# [8] = target: AgHof1
# In short: as §1
# [9] = target: AgHse1
# In short: as §1
# [10] = target: AgLsb1
# In short: as §1
# [11] = target: AgLsb4
# In short: as §1
# [12] = target: AgMyo5
# In short: as §1
# [13] = target: AgNbp2
# In short: as §1
# [14] = target: AgRvs167
# In short: as §1
# [15] = target: AgSho1
# In short: as §1
# [16] = target: AgSla1-D1-D2
# In short: as §1
# [17] = target: AgSla1-D3
# In short: as §1
# [18] = target: CaAbp1-D1
# In short: as §1
# [19] = target: CaAbp1-D2
# In short: as §1
# [20] = target: CaBbc1
# In short: as §1
# [21] = target: CaBem1-D1
# In short: as §1
# [22] = target: CaBzz1-D1
# In short: as §1
# [23] = target: CaBzz1-D2
# In short: as §1
# [24] = target: CaCyk3
# In short: as §1
# [25] = target: CaFus1
# In short: as §1
# [26] = target: CaHof1
# In short: as §1
# [27] = target: CaHse1
# In short: as §1
# [28] = target: CaLsb1
# In short: as §1
# [29] = target: CaLsb4
# In short: as §1
# [30] = target: CaMyo5
# In short: as §1
# [31] = target: CaNbp2
# In short: as §1
# [32] = target: CaRvs167
# In short: as §1
# [33] = target: CaRvs167-3
# In short: as §1
# [34] = target: CaSho1
# In short: as §1
# [35] = target: CaSla1-D1-D2
# In short: as §1
# [36] = target: CaSla1-D3
# In short: as §1
# [37] = target: ScAbp1
# In short: as §1
# [38] = target: ScBbc1
# In short: as §1
# [39] = target: ScBem1-D1
# In short: as §1
# [40] = target: ScBzz1-D1
# In short: as §1
# [41] = target: ScBzz1-D2
# In short: as §1
# [42] = target: ScCyk3
# In short: as §1
# [43] = target: ScFus1
# In short: as §1
# [44] = target: ScHof1
# In short: as §1
# [45] = target: ScHse1
# In short: as §1
# [46] = target: ScLsb1
# In short: as §1
# [47] = target: ScLsb2
# In short: as §1
# [48] = target: ScLsb3
# In short: as §1
# [49] = target: ScLsb4
# In short: as §1
# [50] = target: ScMyo3
# In short: as §1
# [51] = target: ScMyo5
# In short: as §1
# [52] = target: ScNbp2
# In short: as §1
# [53] = target: ScPex13
# In short: as §1
# [54] = target: ScRvs167
# In short: as §1
# [55] = target: ScSho1
# In short: as §1
# [56] = target: ScSla1-D1-D2
# In short: as §1
# [57] = target: ScSla1-D3
# In short: as §1
# [58] = target: SpAbp1-D1
# In short: as §1
# [59] = target: SpBbc1
# In short: as §1
# [60] = target: SpBzz1-D1
# In short: as §1
# [61] = target: SpBzz1-D2
# In short: as §1
# [62] = target: SpCyk3
# In short: as §1
# [63] = target: SpHof1
# In short: as §1
# [64] = target: SpHof1-2
# In short: as §1
# [65] = target: SpHof1-3
# In short: as §1
# [66] = target: SpHse1
# In short: as §1
# [67] = target: SpLsb1
# In short: as §1
# [68] = target: SpLsb4
# In short: as §1
# [69] = target: SpMyo1
# In short: as §1
# [70] = target: SpNbp2
# In short: as §1
# [71] = target: SpPex13
# In short: as §1
# [72] = target: SpRvs167
# In short: as §1
# [73] = target: SpSla1-D1-D2
# In short: as §1
# [74] = target: SpSla1-D3
# In short: as §1
binder,measurement,setting,value
GDHPKGPPPPPPPPD,SPOT peptide array binding signal intensity,[1],≤ 0
same,SPOT peptide array binding signal intensity,[2],≤ 0
same,SPOT peptide array binding signal intensity,[3],≤ 0
same,SPOT peptide array binding signal intensity,[4],440
same,SPOT peptide array binding signal intensity,[5],43
same,SPOT peptide array binding signal intensity,[6],≤ 0
same,SPOT peptide array binding signal intensity,[7],3
same,SPOT peptide array binding signal intensity,[8],≤ 0
same,SPOT peptide array binding signal intensity,[9],≤ 0
same,SPOT peptide array binding signal intensity,[10],≤ 0
same,SPOT peptide array binding signal intensity,[11],≤ 0
same,SPOT peptide array binding signal intensity,[12],1010
same,SPOT peptide array binding signal intensity,[13],3
same,SPOT peptide array binding signal intensity,[14],≤ 0
same,SPOT peptide array binding signal intensity,[15],3
same,SPOT peptide array binding signal intensity,[16],≤ 0
same,SPOT peptide array binding signal intensity,[17],699
same,SPOT peptide array binding signal intensity,[18],≤ 0
same,SPOT peptide array binding signal intensity,[19],≤ 0
same,SPOT peptide array binding signal intensity,[20],≤ 0
same,SPOT peptide array binding signal intensity,[21],≤ 0
same,SPOT peptide array binding signal intensity,[22],2370
same,SPOT peptide array binding signal intensity,[23],1470
same,SPOT peptide array binding signal intensity,[24],4
same,SPOT peptide array binding signal intensity,[25],19
same,SPOT peptide array binding signal intensity,[26],≤ 0
same,SPOT peptide array binding signal intensity,[27],3.5
same,SPOT peptide array binding signal intensity,[28],≤ 0
same,SPOT peptide array binding signal intensity,[29],≤ 0
same,SPOT peptide array binding signal intensity,[30],34
KDKSRPPRPPPKPLH,SPOT peptide array binding signal intensity,[1],917
same,SPOT peptide array binding signal intensity,[2],282
same,SPOT peptide array binding signal intensity,[3],30
same,SPOT peptide array binding signal intensity,[4],257
same,SPOT peptide array binding signal intensity,[5],119
same,SPOT peptide array binding signal intensity,[6],≤ 0
same,SPOT peptide array binding signal intensity,[7],≤ 0
same,SPOT peptide array binding signal intensity,[8],55.8
same,SPOT peptide array binding signal intensity,[9],27
same,SPOT peptide array binding signal intensity,[10],7.5
same,SPOT peptide array binding signal intensity,[11],11.5
same,SPOT peptide array binding signal intensity,[12],≤ 0
same,SPOT peptide array binding signal intensity,[13],138
same,SPOT peptide array binding signal intensity,[14],1.33
same,SPOT peptide array binding signal intensity,[15],71.5
same,SPOT peptide array binding signal intensity,[16],≤ 0
same,SPOT peptide array binding signal intensity,[17],7.5
same,SPOT peptide array binding signal intensity,[18],298
same,SPOT peptide array binding signal intensity,[19],780
same,SPOT peptide array binding signal intensity,[20],240
same,SPOT peptide array binding signal intensity,[21],382
same,SPOT peptide array binding signal intensity,[22],3930
same,SPOT peptide array binding signal intensity,[23],748
same,SPOT peptide array binding signal intensity,[24],23.5
same,SPOT peptide array binding signal intensity,[25],≤ 0
same,SPOT peptide array binding signal intensity,[26],≤ 0
same,SPOT peptide array binding signal intensity,[27],67
same,SPOT peptide array binding signal intensity,[28],0.5
same,SPOT peptide array binding signal intensity,[29],158
same,SPOT peptide array binding signal intensity,[30],≤ 0
same,SPOT peptide array binding signal intensity,[31],88.5
same,SPOT peptide array binding signal intensity,[32],8.67
same,SPOT peptide array binding signal intensity,[33],0.5
same,SPOT peptide array binding signal intensity,[34],≤ 0
same,SPOT peptide array binding signal intensity,[35],602
same,SPOT peptide array binding signal intensity,[36],21.5
same,SPOT peptide array binding signal intensity,[37],670
same,SPOT peptide array binding signal intensity,[38],8.5
same,SPOT peptide array binding signal intensity,[39],≤ 0
same,SPOT peptide array binding signal intensity,[40],123
same,SPOT peptide array binding signal intensity,[41],≤ 0
same,SPOT peptide array binding signal intensity,[42],≤ 0
same,SPOT peptide array binding signal intensity,[43],≤ 0
same,SPOT peptide array binding signal intensity,[44],≤ 0
same,SPOT peptide array binding signal intensity,[45],24
same,SPOT peptide array binding signal intensity,[46],121
same,SPOT peptide array binding signal intensity,[47],1
same,SPOT peptide array binding signal intensity,[48],1930
same,SPOT peptide array binding signal intensity,[49],15.5
same,SPOT peptide array binding signal intensity,[50],29.5
same,SPOT peptide array binding signal intensity,[51],49.5
same,SPOT peptide array binding signal intensity,[52],305
same,SPOT peptide array binding signal intensity,[53],103
same,SPOT peptide array binding signal intensity,[54],45
same,SPOT peptide array binding signal intensity,[55],171
same,SPOT peptide array binding signal intensity,[56],266
same,SPOT peptide array binding signal intensity,[57],11.5
same,SPOT peptide array binding signal intensity,[58],528
same,SPOT peptide array binding signal intensity,[59],≤ 0
same,SPOT peptide array binding signal intensity,[60],366
same,SPOT peptide array binding signal intensity,[61],16.8
same,SPOT peptide array binding signal intensity,[62],1
same,SPOT peptide array binding signal intensity,[63],≤ 0
same,SPOT peptide array binding signal intensity,[64],≤ 0
same,SPOT peptide array binding signal intensity,[65],75.5
same,SPOT peptide array binding signal intensity,[66],21.5
same,SPOT peptide array binding signal intensity,[67],484
same,SPOT peptide array binding signal intensity,[68],670
same,SPOT peptide array binding signal intensity,[69],277
same,SPOT peptide array binding signal intensity,[70],13.5
same,SPOT peptide array binding signal intensity,[71],≤ 0
same,SPOT peptide array binding signal intensity,[72],129
same,SPOT peptide array binding signal intensity,[73],≤ 0
same,SPOT peptide array binding signal intensity,[74],3
SPLGAPPPPPHKDHL,SPOT peptide array binding signal intensity,[61],≤ 0
same,SPOT peptide array binding signal intensity,[62],≤ 0
same,SPOT peptide array binding signal intensity,[63],≤ 0
same,SPOT peptide array binding signal intensity,[64],1
same,SPOT peptide array binding signal intensity,[65],≤ 0
same,SPOT peptide array binding signal intensity,[66],≤ 0
same,SPOT peptide array binding signal intensity,[67],≤ 0
same,SPOT peptide array binding signal intensity,[68],≤ 0
same,SPOT peptide array binding signal intensity,[69],1260
same,SPOT peptide array binding signal intensity,[70],≤ 0
same,SPOT peptide array binding signal intensity,[71],2
same,SPOT peptide array binding signal intensity,[72],0.167
same,SPOT peptide array binding signal intensity,[73],1
same,SPOT peptide array binding signal intensity,[74],≤ 0
